# Screening results from PubChem BioAssay.
# The entries come from a sample that favours hits as a whole.
# Tg IFNy HTS: inhibitors of Toxoplasma gondii growth with IFN-gamma | Toxoplasma gondii growth in IFN-gamma-treated host cells; stronger effect = lower value | activity change, negative = inhibition, % (no concentration beside the values) | actives 3.8% (n = 69,000) | AID 1259416; in the data active = activity change below about -70%, passing the limit was not always enough;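 also: host cells are HeLa cells infected with Toxoplasma gondii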
# Starred values were filed as active, the others as inactive; i = inactive; ! = not confirmed by another sample.
SMILES,Tg IFNy HTS
CCN(C)C(=O)Cn1nc(C2CCCNC2)n(-c2ccccc2)c1=O (stereo not given),7
NC1CCc2nc3ccccc3c(=O)n2C1c1ccsc1 (stereo not given),14
CCOc1cc2ncc(C#N)c(Nc3ccc(F)c(Cl)c3)c2cc1NC(=O)/C=C/CN(C)C,-77*
CCS(=O)(=O)N1CCc2cc(OC)c(OC)cc2C1c1ccc(OC)c(OC)c1 (stereo not given),36
Cc1ccc2[nH]c(=O)c(-c3nc(-c4ccc(F)cc4)no3)c(O)c2c1,14
S=C(NCCc1ccccn1)NN1C2CSC1CS2,-84*
COc1cccc(-c2nccc(C3CCCN3C(=O)c3ccc4ncccc4c3)n2)c1 (stereo not given),28
CCSc1ccc2c(c1)N(CCCN1CCN(C)CC1)c1ccccc1S2,-78*
CN1C(=O)CCc2cc(NC(=O)CC3CCCCC3)ccc21,36
CCc1ccc2c(c1)cc(CN(C(=S)NCc1ccco1)C1CCCC1)c1nnnn12,-17
COc1ccc(C(C)=O)cc1CSc1nc2ccc(C(F)(F)F)cc2[nH]1,-52
N#CCCNC(=O)c1cc2c(c3ccccc3n2CC2CC2)n1-c1ncccn1,-46
Cc1ccc2c(c1C)-n1cccc1C1(CCN(S(=O)(=O)c3cn(C)cn3)CC1)N2,9
S=C(Nc1cccc(Cl)c1)N1CCCN(c2nc3ccc(Cl)cc3s2)CC1,-39
CCCN(CCC)S(=O)(=O)c1ccc(C(=O)NCCc2ccc(OC)c(OC)c2)cc1,-47
CC1(C(=O)NCc2ccc(F)cc2F)CCN(C(=O)c2ccccc2F)CC1,-31
O=C1NCC2(CCCN(C(=O)c3ccc4c(c3)OCCO4)CC2)O1 (stereo not given),-54
O=C(NCCc1ccncc1)c1cc(Br)ccc1O,-76*
Cc1oc(-c2ccc(C(=O)NCCc3ccco3)cc2)nc1CN1CCN(c2ccccc2)CC1,17
O=C1Nc2ccccc2NC12CCN(Cc1cc3n(n1)CCCNC3)CC2,1
CCOc1ccc(-c2nc3c(s2)CN(S(=O)(=O)c2ccc(OCC)cc2)CC3)cc1,37
Cc1ccc(C2(O)CCN(C(=O)c3n[nH]c4c3CCC4)CC2)nc1,8
Cc1ccc(CNC(=O)Cn2ncc3c(N4CCCCC4)ncnc32)cc1,-103*
CN(C)Cc1cc(=O)n2c(n1)CN(CC1CC1)CCC2,-13
COc1ccc(CNc2nc(C)nc(C)c2Oc2ccc(Cl)cc2Cl)cc1,-8
SMILES,Tg IFNy HTS
COCC1c2c(cnn2CC2CC2)CCN1C(=O)c1ccoc1 (stereo not given),-1
CCOC(=O)c1c(NC(=O)c2ccc(OC)c(OC)c2)sc2c1CC(C)(C)OC2,-51
Cc1ccc(-c2coc(-c3ccc(NC(=O)Nc4ccc5c(c4)OCO5)cc3)n2)c(C)c1,19
CN(C)C(=O)N1CCC2(CC1)CC(CC(=O)Nc1cccnc1)c1ccccc1O2 (stereo not given),-113*
COc1ccccc1C(=O)Nc1cccc(NC(=O)c2c(Cl)cnn2C)c1,-85*
Nc1nc(N)c(Cc2ccccc2)cc1Cc1ccccc1,160
Cc1oc(-c2ccc(C(=O)NCCc3ccco3)cc2)nc1CN1CCc2ccccc21,-64
C[C@@H]1CCCCO[C@H](CN(C)S(=O)(=O)c2ccccc2)[C@@H](C)CN([C@H](C)CO)C(=O)c2cc(NC(=O)Nc3ccc4c(c3)OCO4)ccc2O1,446
CCN(CC)C(=O)c1cc(C)nc2c1c(=O)n(Cc1nc(-c3ccccc3Cl)oc1C)c(=O)n2C,-22
COc1ccc(-c2ccnc(-c3cccs3)n2)cc1,-103*
CC(C)NC(=O)NCC1CCN(Cc2cc(C(C)(C)C)n[nH]2)C1 (stereo not given),0
CC(C)c1ccc(NC(=O)CN2C(=O)CCc3cc(S(=O)(=O)N4CCOCC4)ccc32)cc1,-18
CC(=O)c1cc(C(=O)NCCc2nc(-c3cccnc3)n[nH]2)cs1,-36
Cc1oc(-c2ccccc2)nc1CN1C(=O)C(O)(c2ccccc2)c2ccccc21 (stereo not given),-36
O=C(CCCC(=O)NCc1cccs1)NCc1cccs1,-39
CN1C(=O)CO[C@@H]2CN(C(=O)CCc3ccccc3)C[C@@H]21,95
CCn1nc(C(C)C)cc1C(=O)N1CC[C@@H](c2sccc2C)[C@H](O)C1,-2
COc1cccc(S(=O)(=O)Nc2ccc3c(c2)CCC(=O)N3CC(C)C)c1,-52
Cc1ccc(N2CCCC2=O)cc1S(=O)(=O)NCCc1c(C)noc1C,-22
O=C(NCCc1csc(-c2cccc(F)c2)n1)c1ccc(Br)cc1,-50
COc1ccc(Oc2ccc(NC(=O)Nc3ccc(SC(F)(F)F)cc3)cn2)cc1,-88*
CC(CCNC(=O)Cn1c2ccccc2c2cnn(C)c(=O)c21)N1CCCC1 (stereo not given),20
Cc1ccc(Nc2nc(C(=O)NC3CCCC3)nc3ccccc23)cc1,-35
Cc1cc(C(=O)NC2CCC3(CCC(=O)N3C)CC2)no1 (stereo not given),-69
COCCN1CCN(C)C2(CCN(C(=O)C3CCCO3)CC2)C1=O (stereo not given),1
SMILES,Tg IFNy HTS
C[C@@H]1CN([C@H](C)CO)S(=O)(=O)c2ccc(C#CCC3CCCC3)cc2O[C@@H]1CN(C)C(=O)c1cnccn1,-69
Cn1ncc(C(=O)Sc2ccc(Cl)cc2)c1-n1cccc1,-94*
C[C@@H]1CN([C@@H](C)CO)C(=O)CCCn2nncc2CO[C@H]1CN(C)C(=O)c1ccc(N2CCN(C)CC2)cc1,-87*
FC(F)(F)C(Sc1ccccc1)=C(Sc1ccccc1)Sc1ccccc1,-80*
CCn1ncc2c1C(COC)N(C(=O)COc1ccccc1)CC2 (stereo not given),1
CCN(CC)c1ncnc2c1cnn2CC(=O)NCc1ccc(C(F)(F)F)cc1,56
O=C(c1cncc(-c2ccnc3[nH]ccc23)n1)N1CCCCC1,-33
Cc1nc(-c2ccc(F)cc2)sc1CCNC(=O)c1c(F)cccc1Cl,-5
O=C1COC2(COCCN(CCO)C2)CN1c1ccsc1 (stereo not given),-45
CCN1c2cc(C)ccc2-n2cccc2C12CCN(C(=O)Nc1cccc(C)c1)CC2,-59
O=C(NCc1ccccc1C(F)(F)F)c1cn2c(n1)CCCC2,6
Cc1ccc(-c2nc(C)c(CCNC(=O)c3ccccc3)s2)cc1,i
